# Measured values reported in PubChem BioAssay AID1942 (Johns Hopkins Ion Channel Center, 2009).
# Screen size: about 2,400 compounds; about 580 (24%) were called active. The list is a sample of the results. A number with no mark means an inactive call.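 Rule for the calls: active = activity change at or above the mean plus 3 SD of buffer wells without dofetilide, per plate; inactive = the rest.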
# Target: Potassium voltage-gated channel subfamily KQT member 2 (Rattus norvegicus) (UniProt O88943)
# Assay: rat KCNQ2 channel activation by compounds alone, confirmation, counter-screen for hERG block protector project, cell-based, CHO, FluxOR thallium flux (AID 1942);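 note: normalized value minus buffer-control mean plus three SD of buffer wells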
# Details: CHO-KCNQ2 cells, FluxOR thallium flux fluorescence; at 10 µM; stronger effect = higher value
# Sequence of Potassium voltage-gated channel subfamily KQT member 2 (Rattus norvegicus) (O88943 whole entry, looked up): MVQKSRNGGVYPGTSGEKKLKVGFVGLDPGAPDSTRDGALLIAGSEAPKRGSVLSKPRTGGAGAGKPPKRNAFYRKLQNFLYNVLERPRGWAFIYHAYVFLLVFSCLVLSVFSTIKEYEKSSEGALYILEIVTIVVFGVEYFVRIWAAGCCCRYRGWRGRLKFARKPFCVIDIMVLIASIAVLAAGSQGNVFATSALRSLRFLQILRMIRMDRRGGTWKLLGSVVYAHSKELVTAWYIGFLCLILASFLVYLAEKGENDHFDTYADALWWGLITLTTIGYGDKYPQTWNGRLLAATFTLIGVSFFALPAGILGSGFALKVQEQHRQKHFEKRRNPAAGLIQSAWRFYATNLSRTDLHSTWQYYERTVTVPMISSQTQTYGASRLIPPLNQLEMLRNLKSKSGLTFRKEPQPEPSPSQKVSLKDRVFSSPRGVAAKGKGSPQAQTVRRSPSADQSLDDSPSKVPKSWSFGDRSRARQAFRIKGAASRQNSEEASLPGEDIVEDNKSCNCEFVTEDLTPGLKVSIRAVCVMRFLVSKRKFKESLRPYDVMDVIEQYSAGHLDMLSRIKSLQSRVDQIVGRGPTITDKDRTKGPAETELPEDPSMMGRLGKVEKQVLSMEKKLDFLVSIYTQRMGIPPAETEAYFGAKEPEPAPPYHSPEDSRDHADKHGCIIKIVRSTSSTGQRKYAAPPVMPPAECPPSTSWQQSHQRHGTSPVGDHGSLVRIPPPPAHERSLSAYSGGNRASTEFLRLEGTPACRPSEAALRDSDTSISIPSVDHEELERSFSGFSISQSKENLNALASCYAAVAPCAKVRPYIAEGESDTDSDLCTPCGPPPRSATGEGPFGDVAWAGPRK
row,Structure (SMILES),"activity change, less the hit threshold"
1,Cc1ccsc1/C=N/NC(=O)CNC(=O)c1ccccc1,-13.4%
2,CCCOc1ccc(C(=O)N(CC(C)C)c2c(N)n(Cc3ccccc3)c(=O)[nH]c2=O)cc1,-17.9%
3,Cc1csc(NC(=O)c2cc3c(s2)CCCC3)n1,17.9% (active)
4,Cc1ccc(C(=C2C3C=CC2C2C(=O)NC(=O)C32)c2ccc(C)cc2)cc1 (stereo not given),-17.1%
5,COc1cc(Br)cc(/C=N/NC(=O)Cc2ccccc2)c1O,-9.1%
6,NC(=O)c1nn2c(C(F)(F)F)cc(-c3ccccc3)nc2c1Br,-18.2%
7,C/C(=N\NC(=S)Nc1cccc(C)c1)c1ccco1,-13.9%
8,Cc1cccc(/C=N/n2c(COc3ccccc3)n[nH]c2=S)c1,-13.8%
9,Cc1ccc(OCC(=O)Nn2cnc3ccccc32)cc1,-12.3%
10,C=CCn1c(O)c(N=NC(=S)Nc2ccc(OC)cc2)c2ccccc21,25% (active)
11,CN(C)CCOC(=O)C1(c2ccccc2)CCCC1,-12.9%
12,CCn1c(SC(C)C(=O)O)nc2sc3c(c2c1=O)CCC3 (stereo not given),25.4% (active)
13,COc1ccccc1C(=O)NNC(=O)C(=O)Nc1cccc(Cl)c1C,131% (active)
14,COCCNC(=O)C(=O)N/N=C/c1ccc(C(=O)OC)cc1,-24.8%
15,O=C(NCc1cccnc1)Nc1ccc2c(c1)OCO2,-26%
16,CCC(=O)N1CCCc2ccccc21,-20.5%
17,S=c1nc(-c2ccccc2)c(-c2ccccc2)n[nH]1,-18.5%
18,COc1ccc(-c2csc(NC(=S)NC(=O)c3ccc4ccccc4c3)n2)cc1OC,-11.9%
19,O=C(c1ccccc1)N1CCc2ccccc21,-14.8%
20,O=C(CCN1C(=O)/C(=C\C=C\c2ccccc2)SC1=S)Nc1ccc(C(=O)O)cc1,-12.3%
21,CC(=O)c1c(C)[nH]c(-c2ccccc2)nc1=S,-7.7%
22,CS(=O)(=O)N1CCN(c2ccccc2NC(=O)Nc2cccc(Cl)c2)CC1,-24.2%
23,CN(C)/C(=N\S(=O)(=O)c1ccccc1)c1ccc(F)cc1,-9.6%
24,CCOC(=O)c1c(-c2ccc(C)o2)csc1NC(=S)NC(=O)N(C)C,24.3% (active)
25,CCOC(=O)c1c(C)[nH]c(C)c1S(=O)(=O)N1CCCCC1,-11%

row,Structure (SMILES),"activity change, less the hit threshold"
1,Oc1c(N=NC(=S)Nc2ccccc2F)c2ccccc2n1Cc1ccc(F)cc1,2.8% (active)
2,O=C(O)CCCN1C(=O)C2C3c4ccccc4C(c4ccccc43)[C@@H]2C1=O (stereo not given in full),-24.6%
3,Cc1c(C(=O)NNC(=O)c2ccncc2)oc2ccc(Br)cc12,-16.1%
4,Nc1ccc2nc(-c3cccs3)[nH]c2c1,-8.8%
5,S=c1nc(Cc2ccc(Cl)cc2)[nH]c2ccccc12,28.2% (active)
6,O=C(Nc1c[nH]c(=O)[nH]c1=O)c1ccc2c(c1)C(=O)N(c1cccc([N+](=O)[O-])c1)C2=O,-9.9%
7,CC(C)n1c(=S)[nH]c2scc(-c3cccs3)c2c1=O,97.6% (active)
8,CCN(CC)c1ccc(NC(=S)NC(=O)c2cccs2)cc1,-9.5%
9,O=C(C[n+]1ccccc1)N/N=C/c1ccc(Cl)c(Cl)c1,-28.9%
10,O=C(Nc1cccnc1)c1ccc(COc2ccccc2Br)o1,-13.5%
11,O=C(O)CCCNC(=O)c1nn(Cc2ccccc2)c(=O)c2ccccc12,-5.2%
12,Cc1nn(C)cc1C(=O)Nc1ccc2c(c1)OCCO2,-19.7%
13,CC(C)CCn1c(=S)[nH]c2ncccc2c1=O,-3.7%
14,COc1cccc(N=Nc2ccc(O)c3ncccc23)c1,-7.4%
15,O=C(Nc1ccc(Cl)c(Cl)c1)Nc1nnc(CSc2ccccc2)s1,-5.4%
16,CCN(CCCn1c(=S)[nH]c2ncccc2c1=O)c1ccccc1,10.4% (active)
17,CC(C)c1ccc(NC(=O)C2CC3CCC2C3)cc1 (stereo not given),21.5% (active)
18,CN(C)/C=C1/C(=O)N(c2ccc([N+](=O)[O-])cc2)N=C1c1ccccc1,-5.3%
19,S=c1nc(-c2ccc(Br)cc2)[nH]c2ccccc12,100% (active)
20,Cc1ccc(C(C)NC(=O)C2CCCC2)cc1C (stereo not given),37.3% (active)
21,CCOC(=O)/C=C/c1ccc2c(c1)S(=O)(=O)N(c1cccc(OC)c1)[C@H]2CC(=O)OCC,-13.3%
22,O=C(CNCC1CCCO1)N1CCCCCC1 (stereo not given),-15.5%
23,Cc1cc(NC(=O)CCCn2cnc([N+](=O)[O-])n2)no1,-14.3%
24,COc1cc(OC)cc(C(=O)OCC(=O)N(C)c2ccccc2)c1,-28%
25,Cc1ccc(C(=O)Sc2cccccc2=O)cc1,78.4% (active)
